Source: PubChem (Sanford-Burnham Center for Chemical Genomics)
Compounds with a hit are over-represented: about 4% of the library has one in this group of screens.
NALP1 yeast inh = NALP1 inhibition | AID 2071 | 0.61% of 280,000 active | S. cerevisiae NALP1/ASC/caspase-1 growth, X-gal OD620, 72 h | inhibition, % at 10 µM; in the data active = inhibition mostly above about 24%, no sharp cut-off; inactive = mostly below about 32%
tim10-1 inh = inhibits growth of tim10-1 mutant yeast | AID 463190 | S. cerevisiae tim10-1 ts strain growth, BacTiter-Glo, 24 h | inhibition, % at 20 µM | 2.2% of 330,000 active;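 active = inhibition of at least 40%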;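 also: mutant grown at 25 °C; 0% = DMSO wells with yeast and 100% = wells holding no yeast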
tim23-1 inh = inhibits growth of tim23-1 mutant yeast; S. cerevisiae tim23-1 growth, BacTiter-Glo luminescence, 24 h; inhibition, % at 20 µM; 1.3% of 330,000 active; AID 463212;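 active = growth inhibition of the mutant yeast at or above 50%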;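 also: temperature-sensitive mutant grown at 25 °C; plate controls were DMSO-treated mutant yeast for no effect and medium wells lacking yeast for full effect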
NLRP3 yeast inh = NALP3 inhibition in yeast; Yeast reconstituted NLRP3/ASC/caspase-1, beta-gal luminescence, 24 h; inhibition, % at 10 µM; 0.39% of 330,000 active;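 active = inhibition of 50% or more; inactive = inhibition below 50%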;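 also: plate controls were induced DMSO wells for no effect and uninduced yeast grown without galactose for full effect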
TIM10 inh = inhibits growth of TIM10 yeast strain; S. cerevisiae TIM10 strain growth, BacTiter-Glo luminescence, 24 h; inhibition, % at 10 µM; 1.4% of 330,000 active;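 active = inhibition of 40% or more at the single tested concentration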;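 also: wild-type TIM10 isogenic control strain grown at permissive 25 °C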
tim10-1 confirm = tim10-1 yeast growth inhibition, confirmed; shares compounds with tim10-1 inh; S. cerevisiae tim10-1 ts strain growth, BacTiter-Glo, 24 h; inhibition, % at 20 µM; 56% of 7,400 active; AID 463213;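 active = inhibition of yeast growth at or above a set limit in either of two repeat tests at 20 µM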;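 also: tim10-1 mutant grown at permissive 25 °C to find synthetic lethal compounds; 0% = DMSO yeast wells and 100% = medium wells without yeast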
tim10 confirm = confirmation of TIM10 yeast growth inhibitors; shares compounds with TIM10 inh; S. cerevisiae tim10 strain growth, BacTiter-Glo luminescence, 24 h; inhibition, % at 10 µM; 63% of 4,600 active;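 active = inhibition of yeast growth at or above a set limit in either of two replicates at 10 µM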;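 also: this counterscreen used the strain with wild-type TIM10; 0% = yeast with DMSO and 100% = medium wells lacking yeast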
tim23-1 conf = tim23-1 yeast growth inhibition, confirmed; shares compounds with tim23-1 inh; 83% of 4,400 active; inhibition, % at 20 µM; S. cerevisiae tim23-1 growth, BacTiter-Glo luminescence, 24 h;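 active = inhibition above about 39% in either of two replicate wells at 20 µM, limit read from the data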;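 also: temperature-sensitive tim23-1 mutant grown at 25 °C; 0% = DMSO wells with yeast and 100% = medium wells without yeast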
* marks the source's active call; other numbers are inactive results; . = not tested or not shown.

SMILES | NALP1 yeast inh | tim10-1 inh | tim23-1 inh | NLRP3 yeast inh | TIM10 inh | tim10-1 confirm | tim23-1 conf | others
CCCCOc1cccc(-c2nnc(N)s2)c1 | -13 | 53* | 52* | 2 | 29 | 36* | 50*
Cn1cccc1/C=N/n1c(-c2ccc(C(C)(C)C)cc2)n[nH]c1=S | 13 | 44* | 54* | 20 | 37 | 29 | 49*
Clc1ccc(/C(Cc2nc3ccccc3[nH]2)=N\Nc2ccccc2)cc1 | 28* | 46* | 53* | 31 | 56* | 22 | 45* | tim10 confirm=56*
CN(C)C(=O)CCc1ccc2c3c([nH]c2c1)[C@]1(C)[C@@H](C(=O)N2CCOCC2)C[C@H](CC(=O)NCCN2CCOCC2)C(=O)N1CC3 | . | 0 | 25 | . | -7 | . | .
COc1ccc(C(=O)Oc2cc(N)n(S(=O)(=O)c3ccc(C)cc3)n2)cc1 | 3 | 23 | 29 | 17 | 36 | . | .
CCOc1cc(C(=S)N2CCOCC2)ccc1OC(=O)c1ccc(C)cc1 | 12 | 21 | 34 | 11 | 4 | . | .
Cc1ccc(C(=O)N2CCCC(c3ccc(Cl)cc3)=N2)cc1 | -4 | 31 | 29 | 23 | 4 | . | .
CC(CCc1ccco1)NC(=O)CSc1cc(=O)n(C)c2ccccc12 (stereo not given) | 4 | 19 | 20 | 6 | 27 | . | .
Cc1cc(C(=O)N/N=C/C=C/c2ccccc2[N+](=O)[O-])c(C)o1 | 12 | 45* | 55* | 2 | 56* | 44* | 57* | tim10 confirm=41*
CCC(C)(C)NC(=O)Cc1ccc(OC)c(OC)c1 | 9 | -1 | 4 | 10 | 3 | . | .
COC(=O)c1cc(-c2ccc(NC(C)=O)cc2)nc2ccccc12 | -3 | 50* | 53* | 23 | 36 | 38* | 57*
CC(O)[C@H]1CNCCN1CCc1cccc(F)c1 (stereo not given in full) | . | -25 | 3 | -2 | -7 | . | .
O=[N+]([O-])c1ccc(CNc2ccc(Cl)cc2)s1 | . | 57* | 61* | 31 | 56* | 54* | 68* | tim10 confirm=65*
O=C(COC(=O)c1nc(Cl)ccc1Cl)NC1CCCCCC1 | . | 28 | 24 | 29 | 6 | . | .
COc1ccc2nc(NC(=O)c3ccoc3C)sc2c1 | . | 58* | 55* | 35 | 47* | 59* | 61* | tim10 confirm=32*
CCCN1CCN(c2ncnc3scc(C4COc5ccccc5O4)c23)CC1 (stereo not given) | 9 | 31 | 24 | -4 | 1 | . | .
CCNC(=O)O/N=C(\C)c1sc(-c2ccc(Cl)cc2)nc1C | -8 | 60* | 57* | 18 | 21 | 54* | 64*
COc1ccc(C2=CC(c3ccc(OC)c(OC)c3)NC(=S)N2)cc1 (stereo not given) | 7 | 12 | 4 | -9 | 7 | . | .
O=C(NC(=S)N1CCc2ccccc21)c1ccc(Br)o1 | -2 | 62* | 64* | 9 | 67* | 56* | 66* | tim10 confirm=57*
COc1cccc(/C=C/C(=O)c2cccc([N+](=O)[O-])c2)c1 | -5 | 40 | 49 | 6 | 19 | . | .
Cc1ccc(Cn2ncc3c(NN)ncnc32)cc1 | -10 | 27 | 30 | -17 | 26 | . | .
N#C/C(=C\c1ccc[nH]1)Sc1nc2ccccc2s1 | 37 | 42* | 54* | 20 | 14 | 30* | 48*
CC(C)(C)c1cc(C(=O)N/N=C/c2ccc(F)cc2)n(-c2ccccc2)n1 | 45 | 51* | 46 | 1 | 45* | 34* | . | tim10 confirm=24
O=C(NC(=O)c1ccccc1F)OCc1ccc(Cl)cc1Cl | 6 | 46* | 50* | 39 | 18 | 27 | 45*
CCN=C1S/C(=C\c2cc(Br)c(O)c(OC)c2)C(=O)N1CC | 4 | -5 | 16 | 34 | -26 | . | .
CC1CC(CC(=O)NC(=S)Nc2ccccc2Cl)C(=O)O1 (stereo not given) | -1 | 14 | -2 | 6 | -1 | . | .
